Measurements: publication PMC7862700, “An all-to-all approach to the identification of sequence-specific readers for epigenetic DNA modifications on cytosine”

Columns and labels:
Test in all cases: DAPPL (digital affinity profiling via proximity ligation, sequencing); 10 mM Tris-HCl pH 7.5, 50 mM NaCl, 1 mM DTT, 4% glycerol, room temperature, 30 min; GST-TFs on glutathione beads, 16-mer random dsDNA library, 0.1% formaldehyde crosslink after washing; high values mean tight binding
FLI1 = biological target: T1, FLI1 (Homo sapiens, UniProt Q01543 1-452); conditions: protein: recombinant; tags: N-terminal GST; dsDNA, one strand shown
T1 sequence: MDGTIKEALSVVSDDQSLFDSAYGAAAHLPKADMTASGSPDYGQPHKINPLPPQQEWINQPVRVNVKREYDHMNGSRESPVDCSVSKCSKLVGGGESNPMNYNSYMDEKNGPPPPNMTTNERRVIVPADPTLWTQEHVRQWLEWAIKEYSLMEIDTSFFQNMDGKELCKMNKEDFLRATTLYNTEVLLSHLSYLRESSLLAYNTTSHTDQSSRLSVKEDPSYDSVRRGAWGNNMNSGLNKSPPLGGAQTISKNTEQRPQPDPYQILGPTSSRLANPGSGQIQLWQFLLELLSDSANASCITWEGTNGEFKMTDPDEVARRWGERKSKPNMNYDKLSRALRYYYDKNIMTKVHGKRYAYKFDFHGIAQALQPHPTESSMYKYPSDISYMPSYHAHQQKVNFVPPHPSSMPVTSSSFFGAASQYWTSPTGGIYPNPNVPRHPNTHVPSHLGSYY
How it was run: (§1)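 The binding signal reported is, for every hexamer, its read frequency for a factor over its read frequency for the tag-only sample. Reads came from pools of yeast-expressed, GST-fused human transcription factors on glutathione beads, barcoded with DNA and mixed with that sample, which were incubated with 200 nmole of a random double-stranded 16-mer DNA library in Tris/NaCl/DTT/glycerol buffer at room temperature for 30 min. After washing, the pools were crosslinked with 0.1% formaldehyde, proximity-ligated with BsaI/T4 ligase for 1 h at 37 °C, PCR-amplified and sequenced on an Illumina NextSeq500.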

ELK1 = biological target: T2, ELK1 (Homo sapiens, UniProt P19419 1-428); conditions: protein: recombinant; tags: N-terminal GST; dsDNA, one strand shown
T2 sequence: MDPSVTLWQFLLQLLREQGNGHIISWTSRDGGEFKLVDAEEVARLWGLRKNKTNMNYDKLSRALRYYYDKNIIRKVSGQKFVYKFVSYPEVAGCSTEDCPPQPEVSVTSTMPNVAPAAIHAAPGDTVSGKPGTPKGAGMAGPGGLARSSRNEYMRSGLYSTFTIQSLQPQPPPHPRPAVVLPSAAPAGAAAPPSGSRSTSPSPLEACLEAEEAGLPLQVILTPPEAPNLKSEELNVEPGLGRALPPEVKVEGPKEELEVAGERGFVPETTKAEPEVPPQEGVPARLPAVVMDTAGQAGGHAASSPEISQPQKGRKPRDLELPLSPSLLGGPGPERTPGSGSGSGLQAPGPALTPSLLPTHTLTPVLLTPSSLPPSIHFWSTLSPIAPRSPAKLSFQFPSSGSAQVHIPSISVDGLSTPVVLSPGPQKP
How it was run: as §1

GABPA = biological target: T3, GABPA (Homo sapiens, UniProt Q06546 1-454); conditions: protein: recombinant; tags: N-terminal GST; dsDNA, one strand shown
T3 sequence: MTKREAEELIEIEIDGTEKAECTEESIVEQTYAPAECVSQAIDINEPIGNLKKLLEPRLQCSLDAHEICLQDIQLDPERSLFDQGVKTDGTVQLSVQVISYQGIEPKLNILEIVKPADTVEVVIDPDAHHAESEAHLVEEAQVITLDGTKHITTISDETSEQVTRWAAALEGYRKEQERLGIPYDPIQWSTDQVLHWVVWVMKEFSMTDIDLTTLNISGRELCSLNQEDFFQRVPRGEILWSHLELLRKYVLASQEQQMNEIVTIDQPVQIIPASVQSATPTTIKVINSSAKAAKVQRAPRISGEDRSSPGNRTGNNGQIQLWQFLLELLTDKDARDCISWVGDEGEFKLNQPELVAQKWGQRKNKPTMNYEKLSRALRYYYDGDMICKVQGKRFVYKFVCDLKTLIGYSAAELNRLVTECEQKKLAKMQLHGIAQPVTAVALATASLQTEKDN
How it was run: as §1

ERG = biological target: T4, ERG (Homo sapiens, UniProt P11308 1-479); conditions: protein: recombinant; tags: N-terminal GST; dsDNA, one strand shown
T4 sequence: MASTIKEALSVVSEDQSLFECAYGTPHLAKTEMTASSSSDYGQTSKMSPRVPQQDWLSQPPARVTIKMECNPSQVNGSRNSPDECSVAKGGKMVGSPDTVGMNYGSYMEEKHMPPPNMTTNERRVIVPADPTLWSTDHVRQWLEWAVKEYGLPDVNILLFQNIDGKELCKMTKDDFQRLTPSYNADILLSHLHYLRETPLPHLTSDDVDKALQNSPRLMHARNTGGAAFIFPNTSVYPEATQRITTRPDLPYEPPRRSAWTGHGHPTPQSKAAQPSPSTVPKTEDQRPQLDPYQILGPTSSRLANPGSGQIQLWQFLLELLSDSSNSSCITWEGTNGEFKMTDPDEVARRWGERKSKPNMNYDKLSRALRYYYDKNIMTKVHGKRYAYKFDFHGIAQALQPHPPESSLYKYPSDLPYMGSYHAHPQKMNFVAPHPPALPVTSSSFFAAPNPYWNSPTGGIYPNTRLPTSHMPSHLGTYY
How it was run: as §1

ELF1 = ELF1 (Homo sapiens, UniProt P32519 1-619); conditions: protein: recombinant; tags: N-terminal GST; dsDNA, one strand shown
Sequence of ELF1 (P32519 whole entry): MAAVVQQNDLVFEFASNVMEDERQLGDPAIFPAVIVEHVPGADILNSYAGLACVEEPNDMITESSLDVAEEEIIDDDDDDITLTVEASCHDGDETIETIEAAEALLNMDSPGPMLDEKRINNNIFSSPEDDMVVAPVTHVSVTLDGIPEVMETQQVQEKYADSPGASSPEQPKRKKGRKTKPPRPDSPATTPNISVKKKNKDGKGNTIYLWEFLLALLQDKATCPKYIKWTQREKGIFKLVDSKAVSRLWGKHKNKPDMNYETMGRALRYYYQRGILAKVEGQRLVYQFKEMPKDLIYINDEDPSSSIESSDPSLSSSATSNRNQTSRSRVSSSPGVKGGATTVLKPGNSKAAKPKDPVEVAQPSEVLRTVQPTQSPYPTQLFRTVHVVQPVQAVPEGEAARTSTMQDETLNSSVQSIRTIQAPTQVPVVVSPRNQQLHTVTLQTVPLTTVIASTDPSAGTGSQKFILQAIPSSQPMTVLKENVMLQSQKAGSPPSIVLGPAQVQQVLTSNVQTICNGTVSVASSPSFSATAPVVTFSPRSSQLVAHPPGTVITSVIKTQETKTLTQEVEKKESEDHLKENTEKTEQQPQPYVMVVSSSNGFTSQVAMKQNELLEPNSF
How it was run: as §1

EHF = biological target: T5, EHF (Homo sapiens, UniProt Q9NZC4 1-300); conditions: protein: recombinant; tags: N-terminal GST; dsDNA, one strand shown
T5 sequence: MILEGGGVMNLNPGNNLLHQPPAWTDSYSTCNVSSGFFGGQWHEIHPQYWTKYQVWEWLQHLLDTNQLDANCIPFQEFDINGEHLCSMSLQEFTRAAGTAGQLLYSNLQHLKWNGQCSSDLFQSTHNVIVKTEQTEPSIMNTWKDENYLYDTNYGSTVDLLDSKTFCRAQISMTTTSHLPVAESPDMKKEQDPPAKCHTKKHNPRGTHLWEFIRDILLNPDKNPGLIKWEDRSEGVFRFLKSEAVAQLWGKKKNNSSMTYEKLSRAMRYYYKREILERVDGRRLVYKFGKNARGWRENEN
How it was run: as §1

SPI1 = SPI1 (Homo sapiens, UniProt P17947 1-270); conditions: protein: recombinant; tags: N-terminal GST; dsDNA, one strand shown
How it was run: as §1

SPIB = SPIB (Homo sapiens, UniProt Q01892 1-262); conditions: protein: recombinant; tags: N-terminal GST; dsDNA, one strand shown
Sequence of SPIB (Q01892 whole entry): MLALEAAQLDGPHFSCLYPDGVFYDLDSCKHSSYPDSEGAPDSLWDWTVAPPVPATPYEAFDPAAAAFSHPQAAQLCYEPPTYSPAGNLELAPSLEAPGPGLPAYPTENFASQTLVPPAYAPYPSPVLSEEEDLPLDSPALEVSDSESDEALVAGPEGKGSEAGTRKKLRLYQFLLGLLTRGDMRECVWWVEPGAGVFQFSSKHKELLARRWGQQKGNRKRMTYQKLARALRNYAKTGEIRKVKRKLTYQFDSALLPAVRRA
How it was run: as §1

ELK3 = biological target: T6, ELK3 (Homo sapiens, UniProt P41970 1-407); conditions: protein: recombinant; tags: N-terminal GST; dsDNA, one strand shown
T6 sequence: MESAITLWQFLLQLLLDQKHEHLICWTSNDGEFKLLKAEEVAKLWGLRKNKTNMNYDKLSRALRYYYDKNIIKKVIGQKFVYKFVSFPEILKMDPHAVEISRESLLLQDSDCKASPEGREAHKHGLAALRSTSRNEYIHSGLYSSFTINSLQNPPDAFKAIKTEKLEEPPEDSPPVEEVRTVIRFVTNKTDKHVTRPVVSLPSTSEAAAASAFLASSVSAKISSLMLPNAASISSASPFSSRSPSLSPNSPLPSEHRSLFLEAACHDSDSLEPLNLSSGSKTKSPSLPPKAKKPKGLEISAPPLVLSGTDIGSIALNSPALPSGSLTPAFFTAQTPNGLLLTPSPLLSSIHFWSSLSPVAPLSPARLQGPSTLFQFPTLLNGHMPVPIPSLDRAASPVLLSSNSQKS
How it was run: as §1

FEV = biological target: T7, FEV (Homo sapiens, UniProt Q99581 1-238); conditions: protein: recombinant; tags: N-terminal GST; dsDNA, one strand shown
T7 sequence: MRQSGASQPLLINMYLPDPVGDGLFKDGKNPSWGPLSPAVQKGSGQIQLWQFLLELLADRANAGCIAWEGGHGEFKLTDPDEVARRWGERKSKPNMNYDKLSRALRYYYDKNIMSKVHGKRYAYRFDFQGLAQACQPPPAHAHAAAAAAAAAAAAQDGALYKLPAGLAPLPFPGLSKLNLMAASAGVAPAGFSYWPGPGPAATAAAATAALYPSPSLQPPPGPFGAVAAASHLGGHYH
How it was run: as §1

ETV5 = ETV5 (Homo sapiens, UniProt P41161 1-510); conditions: protein: recombinant; tags: N-terminal GST; dsDNA, one strand shown
Sequence of ETV5 (P41161 whole entry): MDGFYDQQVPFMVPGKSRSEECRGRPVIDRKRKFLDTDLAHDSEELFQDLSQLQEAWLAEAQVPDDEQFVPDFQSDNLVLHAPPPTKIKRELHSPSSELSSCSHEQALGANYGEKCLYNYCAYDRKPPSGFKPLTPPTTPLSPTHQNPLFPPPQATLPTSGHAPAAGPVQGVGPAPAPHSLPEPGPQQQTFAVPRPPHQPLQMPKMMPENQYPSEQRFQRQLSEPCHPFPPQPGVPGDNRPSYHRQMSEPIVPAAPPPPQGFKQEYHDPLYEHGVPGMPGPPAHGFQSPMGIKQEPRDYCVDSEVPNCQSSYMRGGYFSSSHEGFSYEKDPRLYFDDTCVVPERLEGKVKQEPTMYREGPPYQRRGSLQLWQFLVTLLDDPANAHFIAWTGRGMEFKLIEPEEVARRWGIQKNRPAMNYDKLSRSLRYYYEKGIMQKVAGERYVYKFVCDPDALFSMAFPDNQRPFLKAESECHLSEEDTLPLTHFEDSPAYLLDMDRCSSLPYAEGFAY
How it was run: as §1

HSF1 = HSF1 (Homo sapiens, UniProt Q00613 1-529); conditions: protein: recombinant; tags: N-terminal GST; chain copies: 3; dsDNA, one strand shown
Sequence of HSF1 (Q00613 whole entry): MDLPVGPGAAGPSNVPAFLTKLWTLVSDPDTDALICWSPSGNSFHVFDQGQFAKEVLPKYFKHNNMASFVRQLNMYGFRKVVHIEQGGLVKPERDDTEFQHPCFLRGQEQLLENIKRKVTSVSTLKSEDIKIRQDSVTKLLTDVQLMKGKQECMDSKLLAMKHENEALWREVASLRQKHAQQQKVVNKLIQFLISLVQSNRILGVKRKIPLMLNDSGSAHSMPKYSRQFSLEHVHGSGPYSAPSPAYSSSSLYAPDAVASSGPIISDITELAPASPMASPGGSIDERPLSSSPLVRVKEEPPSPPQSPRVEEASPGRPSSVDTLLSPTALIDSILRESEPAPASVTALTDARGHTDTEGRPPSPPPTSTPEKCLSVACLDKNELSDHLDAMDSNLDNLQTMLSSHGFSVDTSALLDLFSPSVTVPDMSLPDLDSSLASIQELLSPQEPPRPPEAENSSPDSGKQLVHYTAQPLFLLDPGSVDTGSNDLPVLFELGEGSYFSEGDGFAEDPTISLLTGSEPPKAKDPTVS
How it was run: as §1

ELF4 = ELF4 (Homo sapiens, UniProt Q99607 1-663); conditions: protein: recombinant; tags: N-terminal GST; dsDNA, one strand shown
Sequence of ELF4 (Q99607 whole entry): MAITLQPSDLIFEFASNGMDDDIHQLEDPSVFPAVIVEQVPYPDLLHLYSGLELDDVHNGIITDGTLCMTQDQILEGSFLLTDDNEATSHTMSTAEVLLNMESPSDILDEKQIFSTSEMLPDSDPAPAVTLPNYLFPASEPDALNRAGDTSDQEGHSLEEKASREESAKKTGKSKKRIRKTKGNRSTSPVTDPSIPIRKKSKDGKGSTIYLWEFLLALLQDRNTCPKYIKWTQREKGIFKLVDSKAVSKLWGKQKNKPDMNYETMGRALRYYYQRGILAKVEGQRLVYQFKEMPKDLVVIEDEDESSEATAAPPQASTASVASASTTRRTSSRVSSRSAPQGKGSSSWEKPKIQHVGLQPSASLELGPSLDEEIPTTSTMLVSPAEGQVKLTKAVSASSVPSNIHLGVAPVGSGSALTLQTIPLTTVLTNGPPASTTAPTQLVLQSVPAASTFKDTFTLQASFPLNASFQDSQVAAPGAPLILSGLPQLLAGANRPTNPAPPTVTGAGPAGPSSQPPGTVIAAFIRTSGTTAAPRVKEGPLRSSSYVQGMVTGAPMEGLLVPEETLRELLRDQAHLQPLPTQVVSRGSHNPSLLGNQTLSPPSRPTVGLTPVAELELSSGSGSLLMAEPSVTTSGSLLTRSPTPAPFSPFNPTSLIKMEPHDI
How it was run: as §1

ELK4 = biological target: T8, ELK4 (Homo sapiens, UniProt P28324-2 1-405); conditions: protein: recombinant; tags: N-terminal GST; dsDNA, one strand shown
T8 sequence: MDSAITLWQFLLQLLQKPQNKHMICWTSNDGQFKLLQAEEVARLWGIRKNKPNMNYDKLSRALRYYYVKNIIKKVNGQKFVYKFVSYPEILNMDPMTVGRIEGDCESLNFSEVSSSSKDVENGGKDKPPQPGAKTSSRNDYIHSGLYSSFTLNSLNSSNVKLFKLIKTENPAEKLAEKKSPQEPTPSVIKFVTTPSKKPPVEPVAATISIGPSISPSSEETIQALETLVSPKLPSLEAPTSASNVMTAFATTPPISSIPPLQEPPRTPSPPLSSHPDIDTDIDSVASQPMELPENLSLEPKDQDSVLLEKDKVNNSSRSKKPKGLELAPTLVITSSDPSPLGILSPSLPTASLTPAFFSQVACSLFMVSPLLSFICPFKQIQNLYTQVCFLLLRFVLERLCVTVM
How it was run: as §1

ETV2 = biological target: T9, ETV2 (Homo sapiens, UniProt O00321 1-342); conditions: protein: recombinant; tags: N-terminal GST; dsDNA, one strand shown
T9 sequence: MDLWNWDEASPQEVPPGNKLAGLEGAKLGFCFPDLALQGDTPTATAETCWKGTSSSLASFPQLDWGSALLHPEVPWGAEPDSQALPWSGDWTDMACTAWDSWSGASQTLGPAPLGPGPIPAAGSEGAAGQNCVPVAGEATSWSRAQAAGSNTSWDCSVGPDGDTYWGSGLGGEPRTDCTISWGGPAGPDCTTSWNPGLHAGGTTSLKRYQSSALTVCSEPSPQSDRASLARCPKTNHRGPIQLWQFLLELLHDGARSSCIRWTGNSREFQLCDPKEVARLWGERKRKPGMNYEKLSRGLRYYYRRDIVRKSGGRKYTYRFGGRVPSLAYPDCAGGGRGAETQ
How it was run: as §1

ELF3 = biological target: T10, ELF3 (Homo sapiens, UniProt P78545 1-371); conditions: protein: recombinant; tags: N-terminal GST; dsDNA, one strand shown
T10 sequence: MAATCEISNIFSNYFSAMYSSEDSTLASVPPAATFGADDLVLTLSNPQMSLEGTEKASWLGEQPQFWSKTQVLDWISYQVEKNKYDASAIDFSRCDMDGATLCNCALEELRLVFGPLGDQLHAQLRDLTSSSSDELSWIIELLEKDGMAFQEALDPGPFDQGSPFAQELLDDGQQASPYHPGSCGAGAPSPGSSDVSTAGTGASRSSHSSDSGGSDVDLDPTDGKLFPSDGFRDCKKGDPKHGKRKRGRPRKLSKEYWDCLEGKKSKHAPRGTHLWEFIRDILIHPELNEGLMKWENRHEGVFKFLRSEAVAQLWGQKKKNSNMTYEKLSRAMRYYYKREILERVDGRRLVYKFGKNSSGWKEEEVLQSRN
How it was run: as §1

CRX = CRX (Homo sapiens, UniProt O43186 1-299); conditions: protein: recombinant; tags: N-terminal GST; dsDNA, one strand shown
Sequence of CRX (O43186 whole entry): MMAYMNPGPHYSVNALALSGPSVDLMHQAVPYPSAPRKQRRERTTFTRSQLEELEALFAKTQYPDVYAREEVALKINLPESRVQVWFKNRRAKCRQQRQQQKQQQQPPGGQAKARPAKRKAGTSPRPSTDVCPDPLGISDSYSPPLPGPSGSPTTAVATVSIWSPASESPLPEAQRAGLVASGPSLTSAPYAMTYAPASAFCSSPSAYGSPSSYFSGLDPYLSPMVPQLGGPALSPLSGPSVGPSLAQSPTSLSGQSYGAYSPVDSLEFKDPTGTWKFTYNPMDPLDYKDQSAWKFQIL
How it was run: as §1

ETV1 = ETV1 (Homo sapiens, UniProt P50549 1-477); conditions: protein: recombinant; tags: N-terminal GST; dsDNA, one strand shown
Sequence of ETV1 (P50549 whole entry): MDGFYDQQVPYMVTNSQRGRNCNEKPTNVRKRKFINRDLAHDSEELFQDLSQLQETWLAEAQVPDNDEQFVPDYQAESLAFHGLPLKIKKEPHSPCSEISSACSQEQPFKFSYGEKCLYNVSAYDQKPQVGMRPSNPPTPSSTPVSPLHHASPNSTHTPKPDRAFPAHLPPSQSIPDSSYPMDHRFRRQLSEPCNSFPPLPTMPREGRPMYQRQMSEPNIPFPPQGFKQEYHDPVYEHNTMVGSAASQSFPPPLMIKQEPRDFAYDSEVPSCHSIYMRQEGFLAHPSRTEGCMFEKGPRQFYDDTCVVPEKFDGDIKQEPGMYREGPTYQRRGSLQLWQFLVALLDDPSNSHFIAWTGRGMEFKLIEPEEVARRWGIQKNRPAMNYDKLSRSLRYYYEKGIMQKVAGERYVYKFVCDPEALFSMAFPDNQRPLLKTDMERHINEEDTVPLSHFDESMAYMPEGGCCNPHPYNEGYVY
How it was run: as §1

CTTTCG
binding signal (FLI1): 1.1 fold enrichment (6-mer frequency, TF over GST control)
binding signal (ELK1): 1.21 fold enrichment (6-mer frequency, TF over GST control)
binding signal (GABPA): 1.26 fold enrichment (6-mer frequency, TF over GST control)
binding signal (ERG): 1.15 fold enrichment (6-mer frequency, TF over GST control)
binding signal (ELF1): 1.3 fold enrichment (6-mer frequency, TF over GST control)
binding signal (EHF): 1.3 fold enrichment (6-mer frequency, TF over GST control)
binding signal (SPI1): 1.23 fold enrichment (6-mer frequency, TF over GST control)
binding signal (SPIB): 1.39 fold enrichment (6-mer frequency, TF over GST control)
binding signal (ELK3): 1.27 fold enrichment (6-mer frequency, TF over GST control)
binding signal (FEV): 1.26 fold enrichment (6-mer frequency, TF over GST control)
binding signal (ETV5): 1.27 fold enrichment (6-mer frequency, TF over GST control)
binding signal (HSF1): 1.65 fold enrichment (6-mer frequency, TF over GST control)
binding signal (ELF4): 1.19 fold enrichment (6-mer frequency, TF over GST control)
binding signal (ELK4): 1.4 fold enrichment (6-mer frequency, TF over GST control)
binding signal (ETV2): 1.3 fold enrichment (6-mer frequency, TF over GST control)
binding signal (ELF3): 1.4 fold enrichment (6-mer frequency, TF over GST control)
binding signal (CRX): 1.37 fold enrichment (6-mer frequency, TF over GST control)
binding signal (ETV1): 1.36 fold enrichment (6-mer frequency, TF over GST control)
